From PubChem
Compounds with a hit are over-represented: about 2% of the library has one in this group of screens.
TLR9-MyD88 block – inhibitors of TLR9-MyD88 association in cells, primary screen, cell-based, CHO, BLA complementation, fluorescence; Toll-like receptor 9 (Homo sapiens) + Myeloid differentiation primary response protein …; CCF4 FRET ratio; inhibition, % at 4.98 µM; 0.21% of 340,000 active;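 active = inhibition above the mean over all tested compounds plus 3 SD, cut at about 21% in these data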;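 note: 0% = DMSO only wells and 100% = clavulanate BLA inhibitor control wells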
TLR4-MyD88 BLA – inhibitors of TLR4-MyD88 association in cells, primary screen, cell-based, HeLa CL3-4, BLA complementation, FRET ratio; Toll-like receptor 4 (Homo sapiens) + Myeloid differentiation primary response protein …; HeLa CL3-4 TLR4/MyD88 BLA complementation; AID 861, 2007; inhibition, % at 8.4 µM; 0.18% of 200,000 active; in the data active = inhibition above about 25%;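 note: 0% = vehicle and 100% = reference inhibitor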
ABHD5-PLIN5 inh – ABHD5-PLIN5 interaction inhibitors, primary screen, cell lysate, split luciferase complementation, luminescence; Perilipin-5 (Homo sapiens) + 1-acylglycerol-3-phosphate O-acyltransferase ABHD5 (Homo …; Split G. princeps luciferase complementation, 4 h; inhibition, % at 4 µM; 0.78% of 360,000 active;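 active = inhibition above the mean inhibition across every tested compound plus 3 SD, cut at about 22% in these data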;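 note: 0% = DMSO only wells and the 100% control is not disclosed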
NOD2-RIPK2 inh – NOD2-RIPK2 binding disruptors in cells, primary screen, fluorescence, CHO cells, BLA complementation; Receptor-interacting serine/threonine-protein kinase 2 (Homo sapiens), O43353; CCF4 ratio; inhibition, % at 4.98 µM; 0.38% of 360,000 active; AID 624267, 2012; in the data active = inhibition above about 21%;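 note: 0% = vehicle only and 100% = reference blocker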
Beta2AR agonist – beta2AR agonists driving receptor internalization, primary screen, cell-based, FAP fluorogen, flow cytometry; Beta-2 adrenergic receptor (Homo sapiens), P07550; Am2.2-beta2AR cells; response, % (test concentration not listed); 0.43% of 340,000 active; AID 504454, 2011;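 active = response above a set limit, near 3 SD of response in nonfluorescent compounds, cut at about 42% in these data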
Exocytosis inh – LAMP-1 surface exposure blockers, TALL-104 cells – cell-based, flow cytometry, MLPCN library, primary screen; TALL-104 LAMP-1 surface exposure; cells stimulated with thapsigargin and PMA; inhibition, % at 10 µM; 0.66% of 360,000 active;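 active = inhibition above about 55%, limit read from the data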
TLR9-MyD88 conf – TLR9-MyD88 association inhibitors, retest, confirmation, cell-based, CHO, BLA complementation, fluorescence, triplicate; shares compounds with TLR9-MyD88 block; CCF4 FRET ratio; inhibition, % at 4.98 µM; 51% of 680 active; AID 540250, 2011;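 active = mean inhibition across three repeats above about 21% taken from the earlier screen, limit read from the data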;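 note: blue over green emission ratio reports constitutive TLR9 MyD88 association via BLA complementation; 0% = DMSO vehicle wells and 100% = clavulanate BLA inhibitor wells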
BLA counter-1 – beta-lactamase reporter inhibitors in CHO cells, artefact control for TLR9-MyD88 binding inhibitor project, cell-based, fluorescence; shares compounds with TLR9-MyD88 block; CHO-BLA cells, CCF4 FRET ratio, BLA reporter; inhibition, % at 4.98 µM; 7% of 680 active;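 active = mean inhibition above a 50% cutoff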;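 note: counterscreen of TLR9-MyD88 hits on CMV-driven BLA in CHO-K1 cells; 0% = DMSO alone and 100% = clavulanate blocking BLA; higher means less blue over green ratio so more BLA blockade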
TLR9 CHO tox – CHO cell viability loss – luminescence, single concentration, cytotoxicity control for TLR9-MyD88 binding inhibitor project | 39% of 680 active | shares compounds with TLR9-MyD88 block | TLR9-MyD88 CHO cells cytotoxicity | inhibition, % at 4.98 µM; in the data active = inhibition above about 11%
ABHD5 PLIN5 conf – ABHD5-PLIN5 interaction inhibitors, confirmation, biochemical, luminescence | shares compounds with ABHD5-PLIN5 inh | inhibition, % at 4 µM | 67% of 2,200 active | AID 651612, 2012; in the data active = inhibition above about 23%;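 note: 0% = DMSO vehicle wells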
HNF4 counter – HNF4 dimerization inhibitors, counter-screen for ABHD5-PLIN5 interaction inhibitor project, biochemical, split-luciferase complementation, luminescence | 77% of 2,200 active | shares compounds with ABHD5-PLIN5 inh | inhibition, % at 4 µM;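 active = mean inhibition across replicate wells exceeding the computed hit threshold, cut at about 13% in these data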;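 note: light from luciferase halves that rejoin when HNF4 fusion proteins dimerize; 0% = DMSO only wells and the 100% control is not given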
NOD2-RIPK2 conf – NOD2-RIPK2 binding disruptors, retest, confirmation, fluorescence, CHO cells, BLA complementation, triplicate. shares compounds with NOD2-RIPK2 inh. CCF4 FRET. inhibition, % at 4.98 µM. 70% of 1,200 active. AID 624370, 2012;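 active = mean inhibition across replicates above a set limit taken from the earlier primary screen, cut at about 21% in these data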;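 note: 0% = DMSO-only wells and the high end = clavulanate BLA-blocked wells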
BLA counter-2 – counter-screen for NOD2-RIPK2 interaction inhibitors: BLA reporter; 57% of 1,200 active; AID 624371; inhibition, % at 4.98 µM; shares compounds with NOD2-RIPK2 inh; CHO BLA reporter, CCF4 FRET ratio, counterscreen;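 active = mean inhibition above the low-control mean inhibition plus three low-control SD, cut at about 11% in these data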;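 note: 0% = DMSO only wells and 100% = clavulanate high control wells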
Active calls of the source: *.

For C=C1C(=O)c2sccc2C(c2ccc(OC)c(OC)c2)C1COC(C)=O (configuration not stated) the results were TLR9-MyD88 block 24*, ABHD5-PLIN5 inh 79*, NOD2-RIPK2 inh 95*, Beta2AR agonist 102*, Exocytosis inh 28, TLR9-MyD88 conf 28*, BLA counter-1 7, TLR9 CHO tox 97*, ABHD5 PLIN5 conf 95*, HNF4 counter 108*, NOD2-RIPK2 conf 92* and BLA counter-2 13*.
O=C1C=CC2(C=C1)O[C@H](Cc1ccccc1)[C@@H](Cc1ccccc1)O2 was read as TLR9-MyD88 block 26*, ABHD5-PLIN5 inh 98*, NOD2-RIPK2 inh 89*, Beta2AR agonist 38, Exocytosis inh 98*, TLR9-MyD88 conf 39*, BLA counter-1 26, TLR9 CHO tox 99*, ABHD5 PLIN5 conf 103*, HNF4 counter 109*, NOD2-RIPK2 conf 91* and BLA counter-2 29*.
CCCC(=O)OCCNc1cc(Sc2nc3ccccc3[nH]2)c2nonc2c1[N+](=O)[O-] was read as TLR9-MyD88 block 32*, TLR4-MyD88 BLA 22, ABHD5-PLIN5 inh 50*, NOD2-RIPK2 inh 75*, Beta2AR agonist 37, Exocytosis inh 21, TLR9-MyD88 conf 68*, BLA counter-1 11, TLR9 CHO tox 98*, ABHD5 PLIN5 conf 61*, HNF4 counter 110*, NOD2-RIPK2 conf 92* and BLA counter-2 43*.
For O=c1c2cc(F)ccc2sn1-c1ccccc1 the results were TLR9-MyD88 block 40*, ABHD5-PLIN5 inh 99*, NOD2-RIPK2 inh 48*, Beta2AR agonist -11, Exocytosis inh -10, TLR9-MyD88 conf 36*, BLA counter-1 -2, TLR9 CHO tox 97*, NOD2-RIPK2 conf 50* and BLA counter-2 12*.
For Oc1ccc(/C=C/c2ccc3cccc(O)c3n2)cc1Br the results were TLR9-MyD88 block 27*, ABHD5-PLIN5 inh 4, NOD2-RIPK2 inh 27*, Beta2AR agonist -32, Exocytosis inh 3, TLR9-MyD88 conf 10, BLA counter-1 14, TLR9 CHO tox 2, NOD2-RIPK2 conf 39* and BLA counter-2 47*.
For CC[n+]1ccccc1/C=C/c1ccc(N(C)C)cc1 the results were TLR9-MyD88 block -6, TLR4-MyD88 BLA 7, ABHD5-PLIN5 inh 5, NOD2-RIPK2 inh 1, Beta2AR agonist -342 and Exocytosis inh -2.
For Fc1ccc(CN2CCN(c3ncnc4scc(-c5ccc(F)cc5)c34)CC2)cc1 the results were TLR9-MyD88 block -2, ABHD5-PLIN5 inh -4, NOD2-RIPK2 inh -11, Beta2AR agonist 15 and Exocytosis inh 5.
